HCV inh: blocks hepatitis C virus; Potency, µM (series often up to 41.8 µM), for the others: at the highest dose activity change, negative = inhibition, usual class: inhibitors; AID 651820; Huh7.5.1 HCVcc-Cre infection, luciferase reporter, 44 h; actives 3.4% (n = 340,000); note: potency is the fitted concentration of half-maximal effect
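Compounds are dispensed onto cells plated 4 h earlier at 1,000 per well, with HCVcc-Cre virus (about 0.5 moi) added next. Following 44 h of culture, luminescent signal is measured for 15 sec after 15 min with substrate at room temperature.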
Pf growth 48h: P. falciparum growth inhibition at 48 hours (one generation); P. falciparum luciferase growth in erythrocytes, 48 h; Potency, µM (series often up to 28.7 µM), for inactives: at the highest dose activity change, negative = inhibition, hits mostly inhibitors; actives 5.9% (n = 310,000); note: potency is the fitted concentration of half-maximal effect
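Compounds are pin-transferred into medium, infected erythrocytes (2% hematocrit, 0.1% parasitemia final) are added, and plates sit one parasite generation at 37 C in 5% CO2. Detection reagent is then added and luminescence measured.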
Pf growth 96h: P. falciparum growth inhibition at 96 hour, primary screen for plastid delayed-death inhibitors; P. falciparum luciferase reporter growth, 96 h; Potency, µM (doses to about 28.7 µM), for the others: top-dose activity change, negative = inhibition, hits mostly inhibitors; actives 6.9% (n = 320,000); AID 504834; note: potency is the fitted concentration of half-maximal effect
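Readout is luminescence from an integrated firefly luciferase in P. falciparum. Red cells, 2% hematocrit and 0.05% parasitemia final, were cultured with compound through two parasite generations (96 hours) at 37 C, 5% CO2.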
HCMV antiviral: human cytomegalovirus inhibition. HFF cells, HCMV-luciferase reporter, 72 h; stronger effect = lower value. activity change, negative = inhibition, % at 57.5 µM. actives 4.5% (n = 410,000). AID 1259415; in the data active = activity change below about -60%; inconclusive = no clear call, values can overlap the other calls; inactive = above about -39%
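Luciferase read-out from HCMV-luciferase-infected HFFs (MOI 1 PFU/cell) 72 h post infection at 37C; compounds added after 16 h cell attachment; activity normalized between buffer-only basal and Salinomycin (10uM) inhibitor controls.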
* hit, by the source's call; ? = inconclusive; . = no result shown; [ ] = remark or other dose. An excerpt weighted towards active compounds, which were near 13% of everything screened. Unless noted, calls come from the whole dose curve; as a rule, active = well fitted inhibition curve with a large enough effect; inconclusive = small, poorly fitted or top-dose-only effect, or another doubt; inactive = no such curve, though single readings can be large or run the other way. % is set by controls: 0 for no effect and ±100 for the full control effect.

SMILES	HCV inh	Pf growth 48h	Pf growth 96h	HCMV antiviral
COc1ccc(CNC(=O)C(C)n2nc(C)c3c(C)n(-c4ccc(C)cc4)nc3c2=O)cc1 (configuration not stated)	?	13.1µM*	-1.8%	-68.0*
O=c1c2ccccc2n2c(-c3ccc(Cl)cc3)nnc2n1CCc1ccccc1	.	.	.	52.3
COc1ccc(Nc2cc(C(=O)NCCCN(C)C3CCCCC3)c3ccccc3n2)cc1	.	.	.	-106.8*
Clc1cc(Cl)c(OCC#CI)cc1Cl	.	?	13.5µM*	.
CCOC(=O)c1cnc(SCc2ccc(C)cc2)nc1N	-13.5%	70.2%	0.0522µM*	99.1
CCn1c(SCC(=O)Nc2cc(C)on2)nc2sc(C)c(C)c2c1=O	-11.1%	11.2%	11.7µM*	?
COc1cc(OC)c(N(C)S(=O)(=O)c2cccc(C(=O)Nc3nnc(C4CC4)s3)c2)cc1Cl	-19.5%	13.1µM*	?	5.9
Fc1ccc(C[n+]2c(-c3ccccc3)cc(-c3ccccc3)cc2-c2ccccc2)cc1	10µM*	0.928µM*	0.37µM*	-84.3*
COc1ccc(/C=C/C(=O)c2ccc([N+](=O)[O-])o2)cc1OC	5.62µM*	11.7µM*	?	-103.6*
Cc1ccc(S(=O)(=O)N2CCCc3cc(NS(=O)(=O)c4cc(F)ccc4F)ccc32)cc1	.	.	.	-21.5
COc1ccc(NC(=O)C2CCN(S(=O)(=O)c3cccc4cccnc34)CC2)cc1OC	4.8%	-6.6%	6.57µM*	37.3
CC(C)Oc1ccc(C(=O)NNC(=O)c2ccccc2C(=O)O)cc1	-0.3%	22.6%	77.7%	-12.9
COc1ccc(-c2noc(N3CCC(C(=O)Nc4cc(OC)ccc4OC)CC3)n2)cc1	?	?	-22.4%	-22.5
C=CCNc1cccc2c1S(=O)(=O)N[C@@H](C)CO2	.	.	.	-16.6
CCN(CC)S(=O)(=O)c1cc(NC(=O)CCCOc2ccc(C(C)=O)cc2)ccc1C	10µM*	-28.0%	-11.3%	14.2
CCCC(C)(C)C(=O)N1CCC1(C)C(=O)Nc1ccc(OC)c(OC)c1 (configuration not stated)	.	.	.	-15.4
O=[N+]([O-])c1cccc2nc(-c3ccccc3)c(-c3ccccc3)nc12	-9.3%	-14.7%	-4.3%	-101.3*
Cc1cc(C)c(OCC(=O)NCC(c2ccco2)N2CCCCC2)c(C)c1 (configuration not stated)	-11.7%	13.1µM*	11.7µM*	?
CCn1c(SCC(=O)Nc2cc(C)on2)nc2c(c1=O)SC(C)C2 (configuration not stated)	-13.8%	?	.	2.5
CCCCCCC(O)C/C=C/CCCCCCCC(=O)O (configuration not stated)	.	1.7%	-6.6%	.
N#C/C(=C/c1cccs1)c1nc2ccccc2[nH]1	?	?	?	64.6
CCn1c(=O)c2cc(C(=O)N(CC(C)C)CC(C)C)sc2c2ccccc21	.	.	.	-7.8
CCNc1nc2nc3ccc(C)cn3c(=O)c2cc1C(=O)NCC1CCCO1 (configuration not stated)	10.2%	4.8%	37.9%	26.1
COc1ccc(NS(=O)(=O)c2csc(C(N)=O)c2)cc1	8.1%	7.38µM*	?	-17.3
CCCCn1c(N)c(N(CCOC)C(=O)c2ccc(-c3cccc(C(F)(F)F)c3)o2)c(=O)[nH]c1=O	-3.5%	13.1µM*	7.38µM*	-30.9
SMILES	HCV inh	Pf growth 48h	Pf growth 96h	HCMV antiviral
O=C(c1cccc(Br)c1)N1CCN(c2ccc(N3CCOCC3)nn2)CC1	1.7%[8.37 µM]	-14.4%	?	-7.2
C=CCOC(=O)C1=C(C)NC(SCC(=O)NC(=O)OCC)=C(C#N)C1c1cccnc1 (configuration not stated)	24.5%	10.4µM*	3.6%	-30.9
CCCCNC(=O)C[C@@H]1C[C@@]2(C(=O)OCC)CCCC=C2N(CCC2=CCCCC2)C1=O	.	.	.	-31.7
CCC(=O)N1CCc2cc(S(=O)(=O)NC(CC(C)C)C(=O)NCc3cccc(OC)c3)ccc21 (configuration not stated)	.	.	.	-3.5
CN(CC(=O)Nc1cc([N+](=O)[O-])ccc1Cl)Cc1ccc(Br)cc1	?	?	?	-13.5
CC(C)(C)C1(O)CC(C(F)(F)F)=NN1C(=O)CCc1ccccc1 (configuration not stated)	19.4%	12.6%	-11.0%	-36.5
CCc1nc(SCc2cc(=O)c3cc(F)ccc3[nH]2)n[nH]1	.	.	.	2.8
Cn1cnc(S(=O)(=O)N2CCCC(C(=O)Nc3ccc(OC(F)(F)F)cc3)C2)c1 (configuration not stated)	.	.	.	56.2
CCO/C(C)=N/n1c2nc3ccccc3nc2c2c(=O)n(CC(C)C)c(C)nc21	14.7%	2.94µM*	2.33µM*	?
CCCN(CCC)CCNC(=O)C1CC(=O)N(c2ccc(OC)cc2)C1c1ccc(OC)cc1 (configuration not stated)	?	?	1.65µM*	31.3
Cc1cccc(C(=O)NCc2cn3cccc(C)c3n2)c1	.	.	.	8.7
